Among all 98,000 compounds or so, about 880 (0.9%) were called active. Cut-off read from the data, not from the text of the source: active = inhibition above about 30%; inactive = the rest. For the sample, actives were picked, then their nearest neighbours and some compounds at random.
Assay: phenotypic screen on post-Golgi transport, primary screen (AID 739);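 note: yeast cells grown in 1536-well plates; yeast grown about 18 h at 30C before absorbance read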
Details: post-Golgi transport phenotypic cell assay; at 10 µM; active compounds read high

inhibition, active:
O=C(Nc1ccc2ccccc2c1)Nc1ccc2snnc2c1 96.1%
CCn1c(/C=C/c2ccc([N+](=O)[O-])o2)nc2ccccc2c1=O 76.6%
Cc1cc([N+](=O)[O-])c(-c2ccc(/C=N/n3cnnc3)o2)cc1Cl 99.8%
FC(F)Oc1ccccc1C1CC(c2ccc(Br)s2)Nc2ncnn21 (stereo not given) 39.4%
O=c1c2ccccc2oc2nc(C3CCCCC3)n(Cc3ccco3)c(=O)c12 68.9%
Cc1ccc(C(=O)c2c(NC(=O)c3ccncc3)sc3c2CCCC3)cc1 97.2%
Cc1ccn2cc(-c3nonc3C)cc2c1 37.3%
CC(C)Cc1nc(N2CCOCC2)c(C#N)c2c1CCC2 35%
N#Cc1nc(COc2ccc(-c3ccccc3)cc2)oc1NCc1cccnc1 99.8%
O=[N+]([O-])c1ccc(Oc2ccc(F)cc2Br)c2ccncc12 54.4%
O=C(CC(O)(C(F)(F)F)C(F)(F)F)Nc1ccc(Cl)c(Cl)c1 105%
CCCCC(=O)Nc1nc(C)c(-c2csc(Nc3ccc(Cl)cc3)n2)s1 32.9%
O=S(=O)(c1cnccc1N1CCN(/N=C/c2ccc(Br)cc2)CC1)N1CCCCC1 49.6%

inhibition, inactive:
Cc1ccc(SCC(=O)c2sc(-c3ccccc3)nc2C)cc1 -0.4%
Cc1cc2cc3c(cc2nc1SCC(=O)Nc1c(C)cccc1C)CCC3 -0.36%
OC(COc1cccc2ccccc12)CN1CCN(c2ccccn2)CC1 (stereo not given) 3.42%
N/C(=N\OC(=O)Nc1ccc(Cl)c(Cl)c1)c1ncc(C(F)(F)F)cc1Cl 3.3%
CCOc1ccccc1NC(=O)Nc1cc(OC)ccc1OC 1.32%
CCCC(=O)Nc1ccc(Cl)c(NC(=O)c2ccc(Br)o2)c1 0.4%
COc1ccccc1CSc1nc2ccccc2[nH]1 1.93%
COc1ccc(-c2csc3nc(-c4ccccc4F)oc(=O)c23)cc1OC 6.4%
Cc1cccc(C(=O)Nc2ccccc2-c2nnn(CC(=O)Nc3ccc4c(c3)OCCO4)n2)c1 -5.17%
CCOc1ccc(C(=O)NCCCN2CCCC2=O)cc1 11.5%
COc1ccc(-c2ccc(Nc3ccc(S(=O)(=O)N4CCCC4)cc3)nn2)cc1OC 1.55%
CC(C)C(=O)OCC(=O)Nc1ccc2c(c1)CCC2 7.4%
Cc1ccc(S(=O)(=O)NCC(=O)N(CC(=O)NC(C)(C)C)Cc2cccs2)cc1 -2.77%
CCCCOc1ccc(C(=O)NCc2ccncc2)cc1 2.23%
CC(C)NC(=O)C(=O)NCCN1CCN(S(=O)(=O)c2ccc(Cl)cc2)CC1 1.12%
COC(=O)c1ccc(Cc2ccccc2)o1 8.24%
CCOC(=O)Nc1sc(C(=O)N(C)C)c(C)c1C(=O)OCC 21.1%
O=C(Nc1nnc(CCOCCOCCc2nnc(NC(=O)c3ccco3)s2)s1)c1ccco1 -30.3%
CCOc1ccc(NC(=O)CCS(=O)(=O)c2cccc3nsnc23)cc1 -1.86%
Cn1ccs/c1=N\S(=O)(=O)c1ccc(C(C)(C)C)cc1 -6.14%
COC(=O)C1C(=O)NCC1c1ccc(C)cc1 (stereo not given) -3.77%
CCOC(=O)/C(C#N)=C/c1ccc(OCC(=O)Nc2ccccc2)c(OC)c1 6.16%
CCN1CCN(C(=O)c2cc3cc4ccc(OC)cc4nc3s2)CC1 1.48%
Cc1nn(C)c(Oc2ccc(Cl)cc2)c1C=O -3.55%
CC(C)Cc1oc(C(=O)O)cc1CN -3.35%
O=C(OCc1cn(-c2ccc(Cl)c(Cl)c2)nn1)c1ccccc1Cl -1.94%
COc1ccc(-c2cc(C(F)(F)F)nc(NCc3cccnc3)n2)cc1 10.4%
CCOC(=O)N1CCC(Nc2c(NCCCN3CCN(CC)CC3)c(=O)c2=O)CC1 -3.44%
Cc1n[nH]c(=O)n1-c1ccc(Oc2ccccc2)cc1 -19.2%
CCOc1cccc(C(=O)Nc2cnn(Cc3ccccc3)c2)c1 7.09%
COc1ccc2[nH]cc(/C=C(/C#N)S(=O)(=O)c3ccccc3)c2c1 -4.52%
COc1cccc(NC(=O)Cc2ccc(C)cc2)c1 24.4%
O=C(CSc1nnc(-c2ccccc2)o1)N1CCOCC1 8.7%
Cc1ccc(-c2nc3ccccc3[nH]2)cc1N 0.67%
O=C1c2ccccc2C(=O)N1CCC(c1ccccc1)c1ccco1 (stereo not given) -1.67%
CC1CCN(CC(=O)c2c[nH]c3ccccc23)CC1 0%
COc1ccc2ccccc2c1CNCc1ccccn1 0.33%
Cc1cc(N/C=C\C(=O)c2ccc(Cl)c(Cl)c2)no1 -4.69%
CCNCc1cc2cc(C)ccc2[nH]c1=O 6.62%
COc1ccc(NC(=O)Nc2ccc3nsnc3c2)cc1 -0.7%
Cn1cc(S(=O)(=O)N2CCN(c3ccc(F)cc3)CC2)c(=O)n(C)c1=O -6.58%
C=C(C)COc1ccc(-c2n[nH]c(C)c2-c2ccccc2OC)c(O)c1 -7.36%
CC1(C)Cc2c(sc3nc(SCC(=O)NCc4ccccc4)n(-c4ccccc4)c(=O)c23)CS1 8.61%
Cc1nc2cc(NC(=O)CSc3nc4c(C)cccc4cc3C#N)ccc2s1 -0.17%
COC(=O)Cc1cc(=O)oc2c(C)c(O)ccc12 -6.64%
CC(=O)c1cc(NC(=O)c2ccccc2)c(=O)oc1/C=C/N(C)C -1.13%
CCC(=O)NC(Nc1cc(C)ccn1)(C(F)(F)F)C(F)(F)F 6.28%
COc1ccc(C(CNC(=O)c2cccnc2SC)N2CCOCC2)cc1 (stereo not given) -3.85%
COCc1[nH][nH]c(=O)c1C=Nc1ccc(F)cc1F 5.45%
CNS(=O)(=O)c1cnccc1N1CCN(c2cccc(C)c2)CC1 -3.21%
CCCc1ccc(-c2c(C)sc(NC(=O)c3ccnn3C)c2C#N)cc1 -9.37%
COc1ccc(CCNS(=O)(=O)c2ccc(Cl)s2)cc1OC -1.32%
COc1ccc(C2CC(=O)Nc3cc(C)c(C)cc32)c(OC)c1OC (stereo not given) 11.7%
CCOc1cccc(NC(=O)C2CCCN(S(=O)(=O)c3ccc(OC)cc3)C2)c1 (stereo not given) -5.63%
C=CCNC(=O)c1sc(SC)cc1-c1ccc(Cl)cc1 20%
CCc1nc2oc3ccccc3c(=O)c2c(=O)n1Cc1ccc(OC)cc1 8.05%
COc1cccc(CNc2nc3nc4c(c(=O)n3[nH]2)CCC4)c1 -5.47%

Reference: PubChem BioAssay AID739 (SRMLSC, 2007)
